Consider 86 compounds from PubChem BioAssay AID602261 (Sanford-Burnham Center for Chemical Genomics, 2012).

The structures appear in SMILES notation. Where “and” joins values, the source holds several entries; their conditions need not be identical. Equal values may be shown once. About 2,400 (0.67%) of roughly 360,000 compounds were called active. The list comes from a sample in which actives are over-represented; it also holds similar structures and randomly drawn compounds. Unmarked numbers belong to inactive results.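 How the source made its calls: active means compounds whose normalised, plate-corrected inhibition of enzyme fluorescence in the single-dose primary screen is 50% or more; inactive means the rest.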

In this assay the target is Fatty acid synthase (Homo sapiens) (UniProt P49327). Kind of assay: inhibition of human FAS-TE enzyme activity – biochemical, fluorescence intensity, uHTS, primary screen (AID 602261).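 Further: 0% = DMSO with enzyme and 100% = substrate without enzyme.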 To be noted: recombinant FAS-TE, OMFH fluorogenic substrate, fluorescence endpoint; at 15 µM; stronger effect = higher value.
Sequence of Fatty acid synthase (Homo sapiens) (P49327 whole entry, looked up): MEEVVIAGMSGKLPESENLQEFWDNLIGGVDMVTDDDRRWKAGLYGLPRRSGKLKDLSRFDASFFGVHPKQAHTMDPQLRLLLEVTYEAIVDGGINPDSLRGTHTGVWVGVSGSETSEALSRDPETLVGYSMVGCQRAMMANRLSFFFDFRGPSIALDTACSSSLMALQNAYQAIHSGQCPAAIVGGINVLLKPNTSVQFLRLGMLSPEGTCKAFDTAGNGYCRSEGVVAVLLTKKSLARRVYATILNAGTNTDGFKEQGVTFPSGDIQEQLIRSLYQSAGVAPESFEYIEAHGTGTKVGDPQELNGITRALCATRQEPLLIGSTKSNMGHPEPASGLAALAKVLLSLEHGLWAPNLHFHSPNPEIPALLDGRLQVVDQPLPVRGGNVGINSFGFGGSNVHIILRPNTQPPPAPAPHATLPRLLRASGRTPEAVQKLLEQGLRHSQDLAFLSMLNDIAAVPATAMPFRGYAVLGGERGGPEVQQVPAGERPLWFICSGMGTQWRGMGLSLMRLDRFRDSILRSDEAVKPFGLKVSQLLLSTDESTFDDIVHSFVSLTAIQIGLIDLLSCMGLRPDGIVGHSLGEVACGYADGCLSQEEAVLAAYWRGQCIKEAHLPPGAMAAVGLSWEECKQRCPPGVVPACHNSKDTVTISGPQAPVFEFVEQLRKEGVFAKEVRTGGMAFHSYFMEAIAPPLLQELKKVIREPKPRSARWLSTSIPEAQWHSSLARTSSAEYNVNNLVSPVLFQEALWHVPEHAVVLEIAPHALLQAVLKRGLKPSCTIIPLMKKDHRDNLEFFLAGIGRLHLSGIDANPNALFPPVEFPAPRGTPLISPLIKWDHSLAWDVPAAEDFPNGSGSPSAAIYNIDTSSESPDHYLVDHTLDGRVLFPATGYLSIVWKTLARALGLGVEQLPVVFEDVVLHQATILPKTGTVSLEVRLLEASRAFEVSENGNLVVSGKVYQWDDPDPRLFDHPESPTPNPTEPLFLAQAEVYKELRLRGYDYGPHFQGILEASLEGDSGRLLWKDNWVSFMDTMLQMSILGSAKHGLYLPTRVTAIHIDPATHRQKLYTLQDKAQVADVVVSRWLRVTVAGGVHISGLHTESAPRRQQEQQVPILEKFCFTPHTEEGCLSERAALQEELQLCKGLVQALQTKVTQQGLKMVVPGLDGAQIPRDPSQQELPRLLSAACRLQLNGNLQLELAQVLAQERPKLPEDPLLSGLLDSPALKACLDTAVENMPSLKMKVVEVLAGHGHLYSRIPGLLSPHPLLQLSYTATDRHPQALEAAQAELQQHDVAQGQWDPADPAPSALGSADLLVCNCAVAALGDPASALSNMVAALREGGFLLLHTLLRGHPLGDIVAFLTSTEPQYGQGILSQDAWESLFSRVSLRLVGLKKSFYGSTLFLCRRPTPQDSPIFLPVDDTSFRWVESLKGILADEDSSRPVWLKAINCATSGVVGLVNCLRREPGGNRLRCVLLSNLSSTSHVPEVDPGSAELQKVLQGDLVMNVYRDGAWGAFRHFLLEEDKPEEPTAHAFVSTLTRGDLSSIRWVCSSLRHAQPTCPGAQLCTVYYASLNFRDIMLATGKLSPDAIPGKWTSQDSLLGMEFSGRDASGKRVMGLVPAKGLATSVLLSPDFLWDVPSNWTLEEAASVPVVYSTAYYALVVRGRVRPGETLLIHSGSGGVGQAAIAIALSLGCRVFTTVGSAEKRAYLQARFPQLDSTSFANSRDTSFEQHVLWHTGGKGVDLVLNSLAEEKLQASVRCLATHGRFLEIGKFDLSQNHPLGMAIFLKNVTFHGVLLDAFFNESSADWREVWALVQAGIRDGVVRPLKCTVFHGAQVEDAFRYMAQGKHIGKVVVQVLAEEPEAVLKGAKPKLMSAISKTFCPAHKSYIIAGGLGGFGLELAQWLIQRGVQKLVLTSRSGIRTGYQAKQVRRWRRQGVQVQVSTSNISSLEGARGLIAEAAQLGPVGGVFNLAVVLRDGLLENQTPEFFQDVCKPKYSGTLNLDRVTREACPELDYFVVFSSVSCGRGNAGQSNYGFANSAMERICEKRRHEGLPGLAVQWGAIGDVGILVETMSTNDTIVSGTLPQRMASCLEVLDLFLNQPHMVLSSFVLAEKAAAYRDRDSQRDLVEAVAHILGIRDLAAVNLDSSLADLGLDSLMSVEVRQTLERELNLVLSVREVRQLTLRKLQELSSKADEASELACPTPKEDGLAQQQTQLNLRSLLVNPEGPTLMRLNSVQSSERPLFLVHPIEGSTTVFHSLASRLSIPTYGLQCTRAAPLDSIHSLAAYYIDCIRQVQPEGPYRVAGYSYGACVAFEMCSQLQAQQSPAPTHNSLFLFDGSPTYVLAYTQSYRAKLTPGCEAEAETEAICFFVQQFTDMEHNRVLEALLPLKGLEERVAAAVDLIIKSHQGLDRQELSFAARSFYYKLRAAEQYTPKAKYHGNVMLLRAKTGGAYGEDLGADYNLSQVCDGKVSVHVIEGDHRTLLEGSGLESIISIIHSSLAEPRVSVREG
As to `O=C(NCCNc1ccc([N+](=O)[O-])cc1)c1cccc2c(Br)cccc12`, the inhibition was 37.6%.

Turning to `CC12C(=O)N(c3ccccc3)C(=O)C1C(c1ccccc1)N1CCCN12` (stereo unspecified), the inhibition was -2.7%. `Cc1cccc([C@@H]2[C@@H]3C(=O)N(C)C(=O)[C@@H]3[C@@H]3C(=O)Nc4ccccc4C(=O)N23)c1`: the inhibition is -6.8%. As for `COCc1c(N)c(C)nc(Cl)c1C#N`, the inhibition was -5.4%. On to `CCc1cc(CNC(=O)CC2C(=O)NCCN2Cc2ccccc2C(F)(F)F)on1` (stereo unspecified), for which the inhibition was -2.9%.

In the case of `O=C1N(c2ccc(Cl)cc2)C(c2ccc(Cl)cc2)N2CCCN12` (stereo unspecified), the inhibition is 21.3%. With `Cc1ccc(S(=O)(=O)c2nnn3c2nc(N2CCN(c4ccccn4)CC2)c2ccccc23)cc1`, the inhibition was 65.9% (active). With `O=C(NCc1ccccc1)C1CCN(C(=O)Cc2ccccc2)CC1`, the inhibition is -4.1%.

Regarding `COc1cc(/C=C/C(=O)Nc2ccc(OC)c(S(=O)(=O)N3CCOCC3)c2)ccc1OCC#N`, the inhibition was -0.4%. Take `COc1ccccc1C(=O)N(C1=NC(C)CS1)c1ccc(Cl)cc1` (stereo unspecified): the inhibition was 6.9%. For the compound `Cc1ccc(N2C(=O)S/C(=C/c3cn(C)c4ccccc34)C2=O)cc1`, the inhibition was 28.7%. Regarding `CC(C)C(=O)Nc1cccc(NC(=O)c2ccc([N+](=O)[O-])cc2Cl)c1`, the inhibition is -13.2%. With `O=C1[C@H]2[C@@H](c3ccc(Cl)cc3)N3C(=O)N(c4cccc(F)c4)C(=O)[C@@]3(Cc3ccccc3)[C@H]2C(=O)N1C1CCCCC1`, the inhibition was 92.2% (active).

In the case of `COc1ccc(NC(=O)NN2CCN(C)CC2)c(OC)c1`, the inhibition was -6%. Regarding `O=C(Nc1ccnn1C1CCN(C/C=C/c2ccc(F)cc2)CC1)C1CCCC1`, the inhibition is -0.7%. With `CC(C)c1ccc(-c2noc(C3CCCN(S(C)(=O)=O)C3)n2)cc1` (stereo unspecified), the inhibition is 16.9%. `COc1ccc(CN2CCCC(C(=O)c3ccc(Cl)cc3)C2)cc1Cn1cncn1` (stereo unspecified): the inhibition is -9.9%. As for `Cc1ccc(C2=NN(C(=O)CSc3nc(N)cc(N)n3)C(c3ccco3)C2)cc1` (stereo unspecified), the inhibition was 1.5%. Turning to `COc1ccc(NC(=O)CNc2cc(S(=O)(=O)N3CCOCC3)ccc2N2CCOCC2)c(OC)c1`, the inhibition was -2.5%.

With `COc1ccc(-c2nc3cnccn3c2NC2CCCCC2)cc1-c1cccc(Cl)c1`, the inhibition is 32.3% and 25.3%. For the compound `CCOC(=O)c1ccc(-c2ccc3ncnc(N(C)Cc4sccc4C)c3c2)o1`, the inhibition is 26.5%. Regarding `CSc1n[nH]c(=S)n1N`, the inhibition is -4.3%.

Take `Cc1ccc(C(=O)C(=S)N2CCOCC2)cc1`: the inhibition is -7.7%.

In the case of `O=C(/C=C/c1cccc([N+](=O)[O-])c1)NCCSCc1ccco1`, the inhibition was 55.4% (active). In the case of `COc1cc(C(=O)OC2CCOC2=O)c([N+](=O)[O-])cc1OC` (stereo unspecified) it was -3.6%; in that of `CCN(CCCNC(=O)CSc1cc(=O)n(C)c2cc(Cl)ccc12)Cc1ccccc1`, 1.5%. In the case of `COc1ccc(NS(=O)(=O)c2cc(NC(=O)c3ccc(S(=O)(=O)N(C)C)cc3)ccc2N2CCOCC2)cc1`, the inhibition is 88.6% (active). `CC(C)Oc1ccc(CN2CCC2(C)C(=O)NCc2ccc(C(F)(F)F)cc2)cc1` (stereo unspecified): the inhibition is 34.4%.

As for `CCOC(=O)CN1C(=O)C(=O)c2cc(C)ccc21`, the inhibition was -7%. On to `O=C(CC(O)(C(F)(F)F)C(F)(F)F)Nc1ccc(Cl)c(Cl)c1`, for which the inhibition was 22.2%. The result for `CCOC(=O)C1=CC[C@@H](c2ccccc2)N(S(=O)(=O)c2ccc(C)cc2)[C@H]1c1ccc(CC)cc1` reads 31.8%; that for `CCc1nc2ccc(C(=O)N(C)Cc3ccco3)cn2c1N(C)C(=O)Cc1ccccc1`, -8%; that for `CC(=O)N(Cc1cccs1)C1CCOC(C)(C)C1` (stereo unspecified), -7.2%.

For `CSCCC(NC(=O)c1cc([N+](=O)[O-])cc([N+](=O)[O-])c1)c1nc2ccccc2[nH]1` (stereo unspecified), the inhibition is 32.8%. In the case of `Cc1ccc2cc3cc(C(=O)N4CCCCCC4)oc3nc2c1` it was 77.7% (active).

Take `Cc1ccc(S(=O)(=O)N2C[C@@H](C)[C@]3(C2)[C@H](O)[C@H](OC(=O)NCc2ccccc2)C[C@H]2C(=O)N(c4ccccc4)C(=O)[C@H]23)cc1`: the inhibition is 18.7%. Consider `COc1ccc(-c2nnc(SC(=O)N3c4ccccc4Sc4ccccc43)o2)cc1`, for which the inhibition is 51.9% (active). `CSc1ccccc1NC(=O)c1cnc2sc(C)cn2c1=O`: the inhibition is 4.9%.

Take `Cc1occc1C(=O)N/N=C/c1ccc(-c2cccc([N+](=O)[O-])c2)o1`: the inhibition is 20.7%. Regarding `Cc1cccc(N2C(=O)C3C(c4ccccc4)OC4(C(=O)c5ccccc5C4=O)C3C2=O)c1` (stereo unspecified), the inhibition was -2.5%. In the case of `O=C(CCCl)Nc1ccc(S(=O)(=O)NCc2ccco2)cc1` it was -1.3%; in that of `Cc1cccc(NC(=O)c2cc([N+](=O)[O-])ccc2N2CCN(C)CC2)c1`, 56.8% (active). With `O=C1CCC/C(=N\NC(=O)NC2CCCCC2)C1`, the inhibition is -1%.

For `Cc1nc2c(OCc3cccc(Cl)c3)cccn2c1N(C)CC1CC1`, the inhibition was 17.1%. Consider `C[n+]1cc(-c2ccccc2)oc1-c1ccccc1`, for which the inhibition is -4.9%. In the case of `COc1ccc(Cl)cc1NS(=O)(=O)c1cccc(C(=O)NCC2CCCO2)c1` (stereo unspecified), the inhibition is -3.9%. In the case of `Cc1c(C(=O)N2CCCC2)c(S(=O)(=O)NCC(C)c2ccccc2)c(C)n1C` (stereo unspecified) it was 2.1%; in that of `COc1ccccc1C1CC(=O)n2c(nc(-c3ccccc3)c2-c2ccccc2)S1` (stereo unspecified), 54.5% (active); in that of `CC1(c2cccc(N)c2)OCCO1`, -9.3%. With `Cc1cccc(NC(=O)C(C)N2C(=O)C3C4CC(C(Br)C4Br)C3C2=O)c1` (stereo unspecified), the inhibition is 20.5%. Turning to `O=S(=O)(Cc1noc(-c2ccc(OC(F)(F)F)cc2)n1)c1ccc(F)cc1`, the inhibition was 15.8%. Turning to `COc1cccc2c1CCC(NC(C)=O)C2=O` (stereo unspecified), the inhibition is -7.2%. The result for `Cc1cccc(-n2c(SCC(=O)Nc3cccc(S(=O)(=O)NC4=NCCCCC4)c3)nc3ccccc3c2=O)c1C` reads 71.3% (active). As to `CC1(C)CC(=O)C(C2=NC(C)(C)Cc3ccccc32)=C(O)C1`, the inhibition was -7%. With `O=C1OCCN1C(=O)[C@H]1[C@H](c2ccc(Cl)cc2)C(c2cccc(Cl)c2)=NN1c1ccc(Br)cc1`, the inhibition was 67.3% (active). As to `O=C(Cc1ccc(Cl)c(Cl)c1)Nc1ccc(SC(F)F)cc1`, the inhibition was 66.1% (active). Regarding `O=C(CCC1CCCCC1)Nc1cc(C(F)(F)F)ccc1N1CCOCC1`, the inhibition was 34.3%.

On to `Cc1ccc(C2C(C#N)C(C#N)N3CCCN23)cc1` (stereo unspecified), for which the inhibition is -18.8%. For `COc1ccc(CN2[C@@H](CC(=O)O)c3cc(F)ccc3S2(=O)=O)cc1`, the inhibition was -9.9%. The result for `CCOc1ccc(Br)cc1S(=O)(=O)Nc1ccc(C(=O)OC(C)C(=O)N(C)c2ccccc2)cc1` (stereo unspecified) reads 53.8% (active); that for `CC1CCN(S(=O)(=O)c2ccc(NC(=O)C3CC(=O)N(c4ccccc4)C3)cc2)CC1` (stereo unspecified), 4.6%; that for `COc1ccc(NC2=CC(=S)NC(C)(C)C2)cc1`, -11%.

For the compound `COc1ccc(C2CC(c3ccccc3)=NN2C(=O)CSc2nccc(=O)[nH]2)cc1` (stereo unspecified), the inhibition is -5.6%.

Take `COc1ccc(NS(=O)(=O)c2ccc(N3CCOCC3)c(NC(=O)/C=C/C(=O)O)c2)cc1`: the inhibition is -5.8%. As for `CC(C)(C)NC(=O)NC(=O)COC(=O)Cc1c(F)cccc1Cl`, the inhibition was 4.6%.

As to `O=C(COC(=O)Cc1ccc(Cl)cc1Cl)NCc1ccco1`, the inhibition is -8.2%. In the case of `Cc1cccc(NC(=O)CSc2nc3c(c(=O)[nH]2)CCC3)c1C`, the inhibition is -9.1%. As to `O=C(Nc1cccc(Cl)c1)c1cc([N+](=O)[O-])ccc1N1CCN(CCO)CC1`, the inhibition was 68.1% (active).

On to `CC1(C(=O)NS(=O)(=O)c2ccc(C#N)cc2)CCN1C(=O)c1ccc(C2CCCCC2)cc1` (stereo unspecified), for which the inhibition is 62.6% (active). For the compound `NC(=O)COC(=O)c1sc2cc(F)ccc2c1Cl`, the inhibition was 5%. For `CC1CCCCN1C(=O)CCS(=O)(=O)Cc1ccccc1` (stereo unspecified), the inhibition was -4.6%. `O=[N+]([O-])c1cc([N+](=O)[O-])c(Oc2cc(F)cc(F)c2F)cc1NN1CCCCC1`: the inhibition is 11.3%. Consider `O=C(O)c1ccccc1-c1ccccc1C(=O)Nc1ccccc1Br`, for which the inhibition is -0.4%.

For `CCOc1ccc(CCNC(=O)COC(=O)c2ccc(F)c(S(=O)(=O)N3CCOCC3)c2)cc1OCC`, the inhibition was -4.3%. The result for `COc1cc(C2C(C(=O)c3cccs3)=C(O)C(=O)N2CCN2CCOCC2)ccc1OCCC(C)C` (stereo unspecified) reads 0.8%; that for `Fc1ccc(-c2csc(-c3ccc(C4SCCS4)cc3)n2)cc1F`, 33%.

For `Cc1ccc(N2C(=O)C3N=NN(CC(=O)N4N=C(c5cccc6ccccc56)CC4c4ccccc4)C3C2=O)cc1` (stereo unspecified), the inhibition is 83.2% (active). As to `OC(CN1C2=NCCCN2c2ccccc21)c1ccc(Br)cc1` (stereo unspecified), the inhibition is -4.6%. As for `COCCN1C2=C(COC(C)(C)C2)C(=S)NC1c1ccccc1` (stereo unspecified), the inhibition is -8.2%. For the compound `Cc1cc2c(cc1C)N(C(=O)CN1C(=O)c3ccccc3C1=O)C(C)(C)c1ssc(=S)c1-2`, the inhibition was 43.2%. In the case of `Cc1nc2ccccc2nc(=O)c1NNc1ccc([N+](=O)[O-])cc1` it was -7.2%. Take `CN(C)c1ccc(/C=C/C(=O)c2ccc(C(C)(C)C)cc2)cc1[N+](=O)[O-]`: the inhibition is 74.2% (active). On to `Cc1ccc(C(=O)N/C(=C/C=C/c2ccccc2)C(=O)NCc2ccco2)cc1`, for which the inhibition was 10.2%. On to `COc1ccccc1-c1nc(C(F)(F)F)c(OC)o1`, for which the inhibition is -1.4%. For `COc1cccc(C2CC(c3ccccc3)=NN2S(=O)(=O)c2ccccc2)c1OC` (stereo unspecified), the inhibition was 20%. Regarding `COc1cc(C2C(C(=O)OCCC#N)=C(C)NC3=C2S(=O)(=O)c2ccccc23)cc(OC)c1OC` (stereo unspecified), the inhibition was -7.7%.
